From PubChem BioAssay (EPA / NIEHS)
Results filed as inconclusive are left out. Active and inactive are the calls of the source. How the source made its calls: active means hit-call score of the fitted dose curve at least 0.9, where 1 is the maximum; inconclusive means response in the unintended direction; inactive means score below 0.9.

Experiment: CCTE_Mundy_HCI_hNP1_CellTiter: CCTE's Cell Titer-Glo 2 Assay in human neuroprogenitor cells for Viability, Mundy Lab (AID 2284241);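 on AC50: a hit is a drop in ATP luminescence versus DMSO meaning reduced viability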
Experimental: CCTE_Mundy_HCI_hNP1_CellTiter is a multiplexed, cell-based-readout assay that uses neural stem cells derived from a neuroepithelial cell lineage of WA09 embryonic cells with measurements taken at […] after chemical dosing in a microplate: 96-well plate.CCTE_Mundy_HCI_hNP1_CellTiter is one component of the CCTE_Mundy_HCI_hNP1_CellTiter assay. It measures cell viability related to ATP content using Luminescent Reporter.Data from the assay component CCTE_Mundy_HCI_hNP1_CellTiter was analyzed at the endpoint CCTE_Mundy_HCI_hNP1_CellTiter in the positive analysis fitting direction relative to DMSO as the negative control and baseline of activity. Using a type of viability reporter, loss -of-signal activity can be used to understand viability effects.
Human neural progenitor cells (hNP1) were obtained as cryopreserved cells from ArunA Biomedical, Athens Georgia. Cells are plated on pre-coated poly-L-ornithine/laminin clear bottom and opaque 96 well plates (day 0). Plates are placed in a 37 °C, 5% CO2 incubator for 40 to 44 hours at which time plates are removed from the incubator and 10 uL of a freshly made chemical solution is added to each well. Cell viability was based on number of cells per field or determined in sister plates using the CellTiter-Glo luminescent assay (Promega) which measures the amount of ATP present in each well. Twenty-four hours after chemical treatment, 50ul of CellTiter-Glo assay buffer was added to each well and the plate incubated for 30min at room temperature. Luminescence was then recorded in each well using a FLUOstar Optima plate reader (BMG LABTECH, Cary, NC).

SMILES | outcome | AC50
CC1(C)C(C=C(Cl)Cl)C1C(=O)O[C@H](C#N)c1cccc(Oc2ccccc2)c1 (some centres not stated) | inactive | –
CC1(C)[C@H](C=C(Cl)Cl)[C@H]1C(=O)OCc1c(F)c(F)cc(F)c1F | – | 23.2 µM (active)
C[n+]1ccc(-c2cc[n+](C)cc2)cc1 | inactive | –
[CH3][Hg][Cl] | – | 9.57 µM (active)
Cn1nc(C(F)(F)F)c(CS(=O)(=O)C2=NOC(C)(C)C2)c1OC(F)F | inactive | –
O=[As]O | – | 6.1 µM (active)
C[C@H](N)Cc1ccccc1 | inactive | –
Brc1ccc(Oc2ccc(Br)cc2Br)c(Br)c1 | inactive | –
C=CCN1CC[C@]23c4c5ccc(O)c4O[C@H]2C(=O)CC[C@@]3(O)[C@H]1C5 | inactive | –
CCOP(=O)(Oc1cnc(C(C)(C)C)nc1)OC(C)C (configuration not stated) | inactive | –
[Cd+2].[Cl-].[Cl-] | inactive | –
C#CCN(C)[C@H](C)Cc1ccccc1 | inactive | –
CCC[CH2][Sn]([CH2]CCC)([CH2]CCC)[O][Sn]([CH2]CCC)([CH2]CCC)[CH2]CCC | – | 0.0572 µM (active)
CCOP(=O)(OCC)SCSC(C)(C)C | inactive | –
CCOP(=S)(OCC)SCS(=O)C(C)(C)C (configuration not stated) | inactive | –
CC1(C)[C@H](C=C(Cl)Cl)[C@@H]1C(=O)O[C@@H](C#N)c1cccc(Oc2ccccc2)c1 | – | 26 µM (active)
CC1(C)[C@@H](C=C(Cl)Cl)[C@@H]1C(=O)O[C@@H](C#N)c1ccc(F)c(Oc2ccccc2)c1 | inactive | –
